Measurements from PubChem BioAssay (NCI).
Where “and” joins values, the source holds several entries; their conditions need not be identical. Equal values may be shown once. About 83,000 compounds went through this panel and 20% of them were active in at least one assay; those are over-represented in the sample as a whole.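 Activity criterion: percent growth below 10, measured after cells in 96-well plates were exposed to a single compound concentration for 48 hours.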 Calls of active or inactive are those of the source.

Experiments:
Test in all cases: NCI-60 one-dose screen, 48 h (100 = growth as untreated, 0 = no growth, -100 = all killed)
SR leukemia = test system: SR leukemia
RPMI-8226 leukemia = test system: RPMI-8226 leukemia
OVCAR-8 ovarian = details: 10 µM
OVCAR-5 ovarian = test system: OVCAR-5 ovarian
OVCAR-4 ovarian = test system: OVCAR-4 ovarian
SK-OV-3 ovarian = test system: SK-OV-3 ovarian
IGROV1 ovarian = test system: IGROV1 ovarian
OVCAR-3 ovarian = test system: OVCAR-3 ovarian
HS 578T breast = test system: HS 578T breast
NCI/ADR-RES ovarian = test system: NCI/ADR-RES ovarian
T-47D breast = test system: T-47D breast
BT-549 breast = test system: BT-549 breast
MDA-MB-435 melanoma = test system: MDA-MB-435 melanoma
SW-620 colon = test system: SW-620 colon
MCF7 breast = test system: MCF7 breast
HCT-116 colon = test system: HCT-116 colon
HCC-2998 colon = test system: HCC-2998 colon
KM12 colon = test system: KM12 colon

Measured: growth

CC/C(=C(\c1ccccc1)c1ccc(OCCN(C)C)cc1)c1ccccc1
active: SR leukemia; 10 µM -18.9% | SR leukemia; 12.5 µM -27.2% | RPMI-8226 leukemia; 10 µM -28.3% | RPMI-8226 leukemia; 12.5 µM -38.1% | OVCAR-5 ovarian; 12.5 µM -83.1% | OVCAR-4 ovarian; 12.5 µM 2.45% | IGROV1 ovarian; 12.5 µM -20.4% | OVCAR-3 ovarian; 12.5 µM -6.16% | HS 578T breast; 12.5 µM -70.9% | NCI/ADR-RES ovarian; 12.5 µM -41.2% | T-47D breast; 12.5 µM -18.5% | BT-549 breast; 12.5 µM -96% | MDA-MB-435 melanoma; 12.5 µM -87.2% | SW-620 colon; 10 µM 4.89% | SW-620 colon; 12.5 µM -50.4% | MCF7 breast; 10 µM -10.3% | MCF7 breast; 12.5 µM -61.6% | HCT-116 colon; 12.5 µM -98.1% | HCC-2998 colon; 12.5 µM -96.2% | KM12 colon; 12.5 µM -74.4%
inactive: OVCAR-8 ovarian 60.5% | OVCAR-4 ovarian; 10 µM 46.3% | SK-OV-3 ovarian; 10 µM 76.8% | SK-OV-3 ovarian; 12.5 µM 32.6% | IGROV1 ovarian; 10 µM 41.2% | OVCAR-3 ovarian; 10 µM 52.9% | HS 578T breast; 10 µM 60.5% | NCI/ADR-RES ovarian; 10 µM 43.2% | BT-549 breast; 10 µM 69.8% | MDA-MB-435 melanoma; 10 µM 37.8% | HCT-116 colon; 10 µM 26.2% | HCC-2998 colon; 10 µM 16.3% | KM12 colon; 10 µM 25%

COc1ccc2sc3cccc(NCCN(C)C)c3c(=O)c2c1
40.9% (inactive) and 7.16% (active): OVCAR-8 ovarian
70.2% (inactive) and -6.71% (active): RPMI-8226 leukemia; 10 µM
38.3% (inactive) and -7.99% (active): KM12 colon; 10 µM
24.5% (inactive) and -79% (active): SW-620 colon; 10 µM
inactive: OVCAR-3 ovarian; 10 µM 61.6% and 22.1% | NCI/ADR-RES ovarian; 10 µM 48.5% and 14.7% | BT-549 breast; 10 µM 80.1% and 29.6%
53.1% (inactive) and 9.58% (active): OVCAR-5 ovarian; 10 µM
30.5% (inactive) and -72.8% (active): MCF7 breast; 10 µM
70.7% (inactive) and -34.7% (active): T-47D breast; 10 µM
64.7% (inactive) and -8.94% (active): OVCAR-4 ovarian; 10 µM
41.2% (inactive) and -2.42% (active): IGROV1 ovarian; 10 µM
81.2% (inactive) and 8.98% (active): HS 578T breast; 10 µM
57.2% (inactive) and 3.91% (active): SK-OV-3 ovarian; 10 µM
active: SR leukemia; 10 µM -31.7%
31.3% (inactive) and -86.9% (active): MDA-MB-435 melanoma; 10 µM
28.1% (inactive) and -83% (active): HCC-2998 colon; 10 µM
18.5% (inactive) and -76.2% (active): HCT-116 colon; 10 µM

CN(Cc1cnc2nc(N)nc(N)c2n1)c1ccc(C(=O)N[C@@H](CCC(=O)O)C(=O)O)cc1
inactive: SR leukemia; 2.5 µM 32% | SR leukemia; 10 µM 26.8% | RPMI-8226 leukemia; 2.5 µM 33.9% | RPMI-8226 leukemia; 10 µM 41.7% | OVCAR-5 ovarian; 2.5 µM 41.1% | OVCAR-5 ovarian; 10 µM 27.2% | OVCAR-4 ovarian; 2.5 µM 93.4% | OVCAR-4 ovarian; 10 µM 105% | SK-OV-3 ovarian; 2.5 µM 75% | SK-OV-3 ovarian; 10 µM 56.2% | IGROV1 ovarian; 2.5 µM 38.7% | IGROV1 ovarian; 10 µM 21% | OVCAR-3 ovarian; 2.5 µM 54.2% | OVCAR-3 ovarian; 10 µM 47.8% | HS 578T breast; 2.5 µM 27.4% | NCI/ADR-RES ovarian; 2.5 µM 29% | T-47D breast; 2.5 µM 55.6% | T-47D breast; 10 µM 46.2% | BT-549 breast; 2.5 µM 40.9% | BT-549 breast; 10 µM 46.9% | MDA-MB-435 melanoma; 2.5 µM 25.7% | MDA-MB-435 melanoma; 10 µM 27.2% | SW-620 colon; 2.5 µM 41.9% | SW-620 colon; 10 µM 35.6% | MCF7 breast; 2.5 µM 24.4% | MCF7 breast; 10 µM 17.2% | HCT-116 colon; 2.5 µM 18.5% | HCT-116 colon; 10 µM 22.7% | HCC-2998 colon; 10 µM 106% | KM12 colon; 2.5 µM 30.6% | KM12 colon; 10 µM 31.9%
active: NCI/ADR-RES ovarian; 10 µM 7.09% | HCC-2998 colon; 2.5 µM 8.58%

CC[C@@]1(O)C(=O)OCc2c1cc1n(c2=O)Cc2cc3c(CN(C)C)c(O)ccc3nc2-1
8.58% (active) and 13.8% (inactive): OVCAR-5 ovarian; 10 µM
inactive: OVCAR-4 ovarian; 10 µM 14% | SK-OV-3 ovarian; 10 µM 10.6% and 20.4% | IGROV1 ovarian; 10 µM 15.3% | HS 578T breast; 10 µM 28.5%
13.9% (inactive) and 5.76% (active): NCI/ADR-RES ovarian; 10 µM
active: SR leukemia; 10 µM -5.49% | RPMI-8226 leukemia; 10 µM -28.3% | OVCAR-8 ovarian 3.57% | OVCAR-3 ovarian; 10 µM -21.7% and -9.74% | T-47D breast; 10 µM 9.96% and 8.7% | BT-549 breast; 10 µM -1.81% and -14.9% | MDA-MB-435 melanoma; 10 µM -44.2% and -55% | SW-620 colon; 10 µM 9.23% and 7.32% | MCF7 breast; 10 µM 1.58% and 5.19% | HCT-116 colon; 10 µM 0.82% and -14.2% | HCC-2998 colon; 10 µM -14.2% and -26.3% | KM12 colon; 10 µM 6.1% and -42.5%
